We go through 92 sequences from the supplement of paper PMC11417369.

In all, about 25,000 sequences were measured (“ln(normalized median fluorescence intensity)”: median about 6.7, highest 2% from about 10 on). Shown is part of a subset that was picked to be rich in the highest values.

This experiment relates to PfHDP1 homeodomain (GST-tagged). Briefly: gcPBM binding intensity (ln(normalized median fluorescence intensity)); higher = stronger DNA binding. A digest of the protocol: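 Each value is the highest Masliner-normalised natural-log median intensity across replicate spots of either orientation of a probe. The probes were primer-extended double-stranded 36-bp intergenic genomic sequences on an Agilent 4 × 180k array, alongside negative controls, exposed for 1 h to GST-tagged P. falciparum DNA-binding domains expressed in E. coli. Bound protein was picked up with Alexa488 anti-GST antibody and scanned at 488 nm.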
As for “ACATAAAATTGGAGCAAACACACAAGGTTGAAATTA [CACACA_site505]”, the “gcPBM binding intensity (ln)” value is 7.16.
The result for “ATTACATTTTTAATGCGTACTAAAAATGTATATAAG [XGTACX_site6384]” reads 6.6; that for “AAGAAAAAGAATAGACGGACAACTAATATAAAATAT [XGTACX_site7905]”, 6.53; that for “GTTGAAAAAAAAAATGCACACGCATACATATAATAT [CACACA_site8117]”, 9.09.
As for “AGACTATCATTTTTTTAACACACAAAAAAAATAAAA [CACACA_site9173]”, the “gcPBM binding intensity (ln)” value amounted to 6.35.
With “ATATATATATATATATGTACTTATTTATCGTATTAT [XGTACX_site3520]”, the “gcPBM binding intensity (ln)” value was 9.59.
The result for “AAAATATAAATATATTGTACTGTTATATAATAAAAT [XGTACX_site2132]” reads 6.41; that for “AAAGGAAAAAAAAGCACACACAATATTACTTGAAAT [CACACA_site2588]”, 6.9; that for TAATTATTCTATTAAGTGCATATATTTTTAAAAAGA, 9.39.
Regarding “TCTTTTTTAATATAATATATTTTTATTAAGTAAATC [TGCATGCA_negctrl_site408]”, the “gcPBM binding intensity (ln)” value was determined as 6.2.
The result for “CATTTTGTTTTAAAGTGTACATTATGTAATATAAAA [XGTACX_site647]” reads 6.54; that for “AATGAGGATATATACACACATACATTAAAAAAATAT [CACACA_site1849]”, 6.67; that for “TTATGTTATATAAAAAGTACAAATTTTTTTTAATTA [XGTACX_site3435]”, 5.94.
The result for “GCTTTTGTCATGTGCACACACGTATATATTATATAT [CACACA_site6146]” reads 11.5.
For “TTATAGAACTATATTGCACACATAATATATATATAT [CACACA_site9042]”, the “gcPBM binding intensity (ln)” value came to 10.1.
The result for “ATAACATGAACATATGTTACACAAACATACATACAT [XGTACX_negctrl_site365]” reads 6.77; that for “ATAAAATAATCTTATGCACACCAAAAATTTATATAA [CACACA_site8332]”, 10.4.
The result for “GATATCCTTATATTTGCACACACACCCAATAAAATG [CACACA_site1028]” reads 9.87.
The result for “ACATTCTGATGGTGATTATTAATTATTACAAAAATT [CACACA_negctrl_site283]” reads 6.01; that for “CAAATATATATGTTCACACATATAATTATTGTGAAA [CACACA_site4190]”, 6.4; that for “TATGTATGTATTAATGCGCACACAAAAAATAACAAT [CACACA_site8551]”, 7.73.
“TTGAAGAATAAATATGCACACATGCATATATTTTTA [CACACA_site5840]”: the “gcPBM binding intensity (ln)” value came out at 9.33.
The result for “AAGAGAAATATATATTGTACAATAATTTTATTTGGT [XGTACX_site7642]” reads 6.21; that for “TTTTTATCAAATAAATGTACACATATTAAATGAAAT [XGTACX_site555]”, 6.6.
Regarding “TTCTTTTTATTTATATTTTCCCCTCTCTATAGCTAT [XGTACX_negctrl_site102]”, the “gcPBM binding intensity (ln)” value was found to be 7.06.
The result for “TGAATAAATATATATACACACCCATATATATATATA [CACACA_site8833]” reads 9.21; that for “TTTAATTATTAGTGTGCACACAACTATGAGTTTTTA [CACACA_site8997]”, 10.8; that for “TTCATATAAATACATGCACACAAAAATATCAATACA [CACACA_site8753]”, 8.91.
The result for “ATTATGCACAGACACACACACACACTACTAAAAAAT [CACACA_site7252]” reads 11.1; that for “GAAATAATTTCATATACACACATATACATACATACA [CACACA_site1358]”, 7.13; that for “GGCTTTTTTTAATATGCACACATATATTTTATATAT [CACACA_site8647]”, 10.2.
The result for “TATATATATATATATTGTACTTTATTTTATATATTC [XGTACX_site5697]” reads 9.11; that for “TATAAAGATATAAATGCACACGTATTAAAAAAAAAA [CACACA_site8223]”, 8.22.
“TTAAAAAAATTAATATGTACATATATTTATATATAT [XGTACX_site5317]”: the “gcPBM binding intensity (ln)” value turned out to be 6.54.
The result for “ACACATATGCATATATGTACATAATATATTAAACTT [XGTACX_site5975]” reads 6.76; that for “GTGTGCAAAAATTGTTGTACATTATATATAAAAAAA [XGTACX_site3246]”, 10.6; that for “TTTGAACTCTTAAGTGGTACAAATTTGTATTTTCTC [XGTACX_site2322]”, 6.52.
The result for “CCTTTCCTTTTATAAGTGCATATAACAAATGTATAC [GTGCAC_site9872]” reads 8.03; that for “AAATATTTTTTAATGTGTACATAGAACATATATATA [XGTACX_site3136]”, 6.59.
The result for “ATAAATATTGCGTGCACACACATAATATTTATATAT [CACACA_site7136]” reads 10.3; that for “GTAGACATTATAATGGTGCAAAAAAATTAACAAAAA [GTGCAC_site9891]”, 10.6; that for “TTACACATGAGAAAATGTACATATAATAAAATATGT [XGTACX_site904]”, 6.52.
As to “AGTAGTCTGGAGAAGAGTACACAGTATCTGGTAACA [XGTACX_site2032]”, the “gcPBM binding intensity (ln)” value worked out at 6.02.
The result for “AAACGAGAACATAATAAATACATAAATAAATAAATA [GTGCAC_negctrl_site433]” reads 6.43; that for “AAAAAAAAAAAGCACACACACATATGAGTATATATA [CACACA_site4683]”, 6.91; that for TTTTTTGTTAAGTTGGTGCAAACAATAGTTATTGAC, 10.7.
The result for “TTTTTTAAAGTTTAAAGTACATATAAAAATATATAA [XGTACX_site5267]” reads 5.94; that for “TTATTAAATAAAATCATGCACACAATATATATTTTA [CACACA_site2496]”, 8.65; that for “ATTATGCACGGACACACACACACACCCCTAAAAAAT [CACACA_site5426]”, 10.5.
Take “AAATTATTAAGTGATATAATATTCTATAGATGGGGA [CACACA_negctrl_site168]”: the “gcPBM binding intensity (ln)” value was 6.76.
The result for “TTTGAAAAGTTGAAATGTACACATTTACACATATTT [XGTACX_site1641]” reads 6.24; that for “GAAAAATTAATAAATAAACACACATATATATATATA [CACACA_site8835]”, 9.29.
The result for “ATGTGCACATATAAAAGTACACGCACATATATATAT [XGTACX_site1238]” reads 11.
On to ATTATATTTATGTTGGTGCATTATACATGAAATTTA, for which the “gcPBM binding intensity (ln)” value is 10.5.
The result for “GAAAAATTAAAAATAACACACACATATATATATTTA [CACACA_site8896]” reads 6.38; that for “TATAAAAATATATATATATATATATATATATATATA [TGCATGCA_negctrl_site541]”, 9.32; that for “GATTAATTTAAAAAATGTACATTTTATTGTATAACC [XGTACX_site5539]”, 6.55.
The result for “TTTTTTTTTTTTTGCACACACCATATTTATAGAAAT [CACACA_site5772]” reads 9.04.
For the sequence “AATATAAATAAAAACACACACACACCCATATATATA [CACACA_site2267]”, the “gcPBM binding intensity (ln)” value is 7.13.
In the case of “AAGATTAAACATTGCACACAAAAACATATTTTCTAT [CACACA_site530]”, the “gcPBM binding intensity (ln)” value was found to be 9.7.
The result for “TGTGCATAATTTTGTGCACACCACGCTAATAATTTT [CACACA_site2915]” reads 11.5.
The result for “TATATTTATGTATATGTGCACATAAATTTAAGAATG [GTGCAC_site9512]” reads 10.9.
The result for “TACAAAATAAAAATAATTCTTTCAAAAAATAATAAA [XGTACX_negctrl_site368]” reads 5.86.
Take “TATAAATATAAATACACACACACATCAATACAGATA [CACACA_site5850]”: the “gcPBM binding intensity (ln)” value was 6.87.
The result for “TTTATGAAACAGTGCACACATAAAAATATATACATA [CACACA_site2992]” reads 10.1; that for “CAATTAAATATATGAACACACATGTGAACTTTCTAT [CACACA_site3977]”, 6.36; that for TGAAATTTTATTAATGTGCACATATATTTATTGTTC, 10.8.
As to “ATATTTTCAGTTCTCCATTATGTTCCCATTATTTTT [CACACA_negctrl_site990]”, the “gcPBM binding intensity (ln)” value worked out at 7.03.
The result for “ATAAATACATATGTGTGTACACATTATATATATATA [XGTACX_site1486]” reads 9.17; that for “ATGGACTTTTATAGTTGTACATACTATGAGAACTTT [XGTACX_site2800]”, 7.08; that for “GATTTATACAAATATGTACACACTAATTATATATTA [CACACA_site8045]”, 6.9.
The result for “TAAATTATAATATGCACACAAAATGTTATATTAAAA [CACACA_site376]” reads 9.55; that for “AATTTTATTCATTGAGCACACAAAATAAATTATCAA [CACACA_site9079]”, 6.73; that for “GTACTCTTCTCCAGACTGCACTATACGACTCGTACA [GTGCAC_site9770]”, 7.35.
On to ACATATTAAATATGAGTGCAATATATATATATATAA, for which the “gcPBM binding intensity (ln)” value stood at 9.25.
The result for “ATATCAACTGAATTGTATAGGCGATAAAAGAAAAAA [CACACA_negctrl_site1334]” reads 6.58; that for “CATATAAATATTTGTGCACACAATTATTAATAATTA [CACACA_site3884]”, 11.2.
The result for “TATAATATTCCTTTTTAACACACATATGAACAAATA [CACACA_site7932]” reads 6.77; that for “AAAAAATTATACCTTTGTACATAAATAAAATATTAT [XGTACX_site418]”, 6.23; that for “TATATATAATATTGCACACAAAATTAAAAGTAAATA [CACACA_site19]”, 10.3.
Consider AGTATAAGCATTATTGTGCACATAATTATAATTTTT, for which the “gcPBM binding intensity (ln)” value came out at 11.
Consider TATAAATTAAAATGTGTGCACTAAATTGAAATAGAA, for which the “gcPBM binding intensity (ln)” value is 10.6.
With “TATTATATTATACATACACACCCATATAATATGTTT [CACACA_site8191]”, the “gcPBM binding intensity (ln)” value is 6.85.
The result for “AAATTACTAATGTGCACACATACTAACGTTTAAATA [CACACA_site3572]” reads 11.3; that for “ATTTTTTTTTTTTTATGTACATATAGGTGCAAATCA [XGTACX_site6748]”, 11.1.
The result for “ATATATATTATTTCTACACACATATATATAATATGT [CACACA_site3374]” reads 6.9.
As for “ATTTAGAAAAATAAAACACACATATATCTGTAAATA [CACACA_site6119]”, the “gcPBM binding intensity (ln)” value came out at 6.53.
The result for TATTACACATATTATGTGCACATATATAATCAATAT reads 10.9; that for “AGAGTACAAGTAAATACACACATATAGATGAAAATA [CACACA_site6635]”, 6.88; that for “CTTTTAAATTATTTTTGTACATAATTATATATATAT [XGTACX_site4128]”, 8.27.
The result for “AACAATTAGAACTTTGCACACTTCTATATATTTTGT [CACACA_site674]” reads 10.2; that for “ATAGAACTATATTGCACACATAATATATATATATAT [CACACA_site3189]”, 10.7.
